Our source for the growth values is PubChem BioAssay (NCI).

Among the test systems are HCT-15 colon; HT29 colon; SNB-75 CNS; SNB-19 CNS; U251 CNS; PC-3 prostate; LOX IMVI melanoma; SK-MEL-28 melanoma; SK-MEL-5 melanoma; UACC-62 melanoma.
What all share (assay): NCI-60 one-dose screen, 48 h (100 = growth as untreated, 0 = no growth, -100 = all killed)
Common to all, as to details: 10 µM unless noted

The panel holds about 83,000 compounds, 20% with a hit somewhere; the sample as a whole holds those more often.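 Assay: single dose, 48 h. Readout: percent growth (0 = no net growth; negative = cell death). Active: <10.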 Unmarked numbers belong to inactive results. Activity calls are given as the source filed them.

Regarding `COc1cc(C)c(C2C(C#N)=C(N)Oc3n[nH]c(-c4cccs4)c32)cc1C(C)C` (stereo not given), the growth in the assay on HCT-15 colon is 96.2%; in the assay with HT29 colon, 98.9%; in the assay on SNB-75 CNS, 86.8%; with SNB-19 CNS it was 103%; with U251 CNS, 90.2%; with PC-3 prostate, 95.3%. Besides, the growth was 98.6% in the assay with LOX IMVI melanoma and 112% in the assay with SK-MEL-28 melanoma.
Regarding `CC(C)(CCCN=C(N)Nc1ccc(Cl)cc1)c1ccc(F)cc1`, the growth was 67.1% in the assay on HCT-15 colon; 12.7% with HT29 colon; 60.7% with SNB-75 CNS; 67.4% in the assay with SNB-19 CNS; 65.5% in the assay with U251 CNS; 52.9% in the assay with PC-3 prostate. Also, in the assay with LOX IMVI melanoma, the growth is 57.8%.
Turning to `COc1ccc(CN2c3ccccc3Oc3ccccc32)cc1F`, the growth is 47.4% in the assay with HCT-15 colon; 11.2% in the assay on HT29 colon; 47.9% in the assay with SNB-75 CNS; 67.8% in the assay with SNB-19 CNS; 39.5% in the assay with U251 CNS; 64.8% in the assay with PC-3 prostate. Further, the growth in the assay on LOX IMVI melanoma was 59%.
Take `COc1cc2c(cc1OC)C(Sc1ccc(SC)cc1)c1c(nc(N)c(C#N)c1N)O2` (stereo not given): the growth was -71.5% (active) in the assay with HCT-15 colon; -55.2% (active) in the assay on HT29 colon; -54.5% (active) with SNB-75 CNS; -77.9% (active) in the assay on SNB-19 CNS; -99.3% (active) in the assay with U251 CNS; -75.8% (active) in the assay with PC-3 prostate. Moreover, the growth with LOX IMVI melanoma is -96.3% (active); with SK-MEL-28 melanoma it was -55.5% (active).
As for `COc1cc2c(cc1O)CC[C@@H]1[C@@H]2CC[C@]2(C)[C@@H](OCCCN(C)C)CC[C@@H]12`, the growth in the assay with HCT-15 colon was -54.6% (active); with HT29 colon it was -90.8% (active); in the assay with SNB-75 CNS, -65.4% (active); in the assay with SNB-19 CNS it was -20.6% (active); in the assay on U251 CNS, -74.2% (active); with PC-3 prostate, -18.6% (active). Besides, the growth with LOX IMVI melanoma was -91.5% (active).
Take `NC(=NCCCOc1ccc(Cl)cc1)Nc1ccc(Cl)cc1`: the growth in the assay on HCT-15 colon is 56%; in the assay with HT29 colon, 1.24% (active); in the assay on SNB-75 CNS, 44.8%; in the assay with SNB-19 CNS, 19.3%; in the assay with U251 CNS, 41.2%; in the assay on PC-3 prostate, 26.7%. Moreover, the growth with LOX IMVI melanoma is 40.3%.
With `COc1ccc(C2Nc3c(c(C(C)(C)C)nn3-c3ccccc3)C(=O)CS2)cc1` (stereo not given), the growth in the assay with HCT-15 colon is 97.7%; with HT29 colon, 86.7%; in the assay with SNB-75 CNS it was 89.2%; with SNB-19 CNS, 98.8%; in the assay on U251 CNS it was 102%; in the assay on PC-3 prostate, 79.5%. Further, the growth with LOX IMVI melanoma is 94.5%; in the assay on SK-MEL-28 melanoma it was 113%.
For the compound `CCOc1ccc(-n2nc(C(=O)Nc3cc(OC)c(OC)c(OC)c3)nc2-c2cc(OC)c(OC)c(OC)c2)cc1`, the growth in the assay with HCT-15 colon was 82.1%; in the assay with HT29 colon it was 84.6%; in the assay with SNB-75 CNS it was 65.6%; in the assay on SNB-19 CNS, 82.1%; in the assay with U251 CNS, 85.1%; in the assay with PC-3 prostate, 70.2%. Further, in the assay with LOX IMVI melanoma, the growth is 89%.
As to `NC(=NC1C2CC3CC(C2)CC1C3)Nc1ccc(I)cc1` (stereo not given), the growth is 43.9% in the assay on HCT-15 colon; 9.6% (active) in the assay on HT29 colon; 57.1% in the assay with SNB-75 CNS; 27.5% in the assay with SNB-19 CNS; 50.4% in the assay with U251 CNS; 36.9% in the assay with PC-3 prostate. Moreover, the growth in the assay with LOX IMVI melanoma was 61.9%.
On to `CC1=C[C@H]2c3c(c(O)c(O)c4oc5ccccc5c(=O)c34)[C@H](c3cc(O)c(O)c4oc5ccccc5c(=O)c34)[C@H]2C(C)(C)C1`, for which the growth in the assay with HCT-15 colon is 13.7%; in the assay on HT29 colon, 14.8%; in the assay on SNB-75 CNS, -29.7% (active); with SNB-19 CNS, 13.8%; in the assay with U251 CNS, 5.08% (active); in the assay with PC-3 prostate it was 5.67% (active). The growth in the assay on LOX IMVI melanoma was -78.9% (active); in the assay with SK-MEL-28 melanoma it was 18.3%.
On to `O=C1/C(=C/c2ccc(OCCCOc3ccc(Cl)cc3)cc2)N=C2SCCCN12`, for which the growth in the assay on HCT-15 colon was 63.2%; with HT29 colon, 76%; with SNB-75 CNS it was 84.5%; in the assay with SNB-19 CNS, 78.5%; with U251 CNS it was 69.6%; in the assay on PC-3 prostate, 45.5%. The growth in the assay with LOX IMVI melanoma was 68.3%.
Regarding `COc1cc2c(cc1O)CC[C@@H]1[C@@H]2CC[C@]2(C)[C@@H](NCCN(C)C)CC[C@@H]12`, the growth in the assay with HCT-15 colon was -83.1% (active); with HT29 colon, -91.9% (active); in the assay with SNB-75 CNS, -96.6% (active); in the assay on SNB-19 CNS, -79.6% (active); in the assay on U251 CNS, -92.3% (active); with PC-3 prostate, -91.2% (active). Also, the growth in the assay with LOX IMVI melanoma was -84.2% (active).
For `c1ccc2[nH]c(-c3ccc(Nc4nc(N5CCCC5)nc5[nH]ncc45)cc3)nc2c1`, the growth is -36.2% (active) in the assay with HCT-15 colon; -49.1% (active) with HT29 colon; -79.2% (active) in the assay with SNB-75 CNS; 15.5% with SNB-19 CNS; -66.1% (active) in the assay on U251 CNS; 0.946% (active) in the assay on PC-3 prostate. Moreover, the growth with LOX IMVI melanoma was -84.4% (active).
`COc1ccc(CN2c3ccccc3Sc3ccccc32)c(C(F)(F)F)c1`: the growth was 37.3% in the assay on HCT-15 colon; 2.45% (active) in the assay with HT29 colon; 7.8% (active) with SNB-75 CNS; 32.7% in the assay on SNB-19 CNS; 20.6% with U251 CNS; 26.9% in the assay on PC-3 prostate. Also, in the assay with LOX IMVI melanoma, the growth is 54.7%.
Take `CC/C=C\C/C=C\C[C@H]1C/C=C2/C(=O)C=C[C@@H]2C/C=C\CCC(=O)O1`: the growth in the assay on HCT-15 colon is 0.621% (active); with HT29 colon, -40.5% (active); with SNB-75 CNS it was 64%; with SNB-19 CNS, 28%; with U251 CNS it was -23.2% (active); in the assay with PC-3 prostate, 2.76% (active). Besides, the growth in the assay on LOX IMVI melanoma was -59.7% (active).
Take `NCCNc1nc(Nc2ccc(-c3nc4ccccc4[nH]3)cc2)c2cn[nH]c2n1`: the growth in the assay on HCT-15 colon is 101%; in the assay with HT29 colon it was 62.7%; with SNB-75 CNS, 71.7%; in the assay with SNB-19 CNS, 66.5%; with U251 CNS it was -55.4% (active); in the assay with PC-3 prostate, 74%. The growth in the assay with LOX IMVI melanoma was -17.8% (active).
Take `Cc1cc(Nc2ccc(C)c(Cl)c2)n2nc(C(F)(F)F)nc2n1`: the growth was 66.9% in the assay on HCT-15 colon; 25.5% in the assay on HT29 colon; -30.7% (active) in the assay on SNB-75 CNS; 37.4% with SNB-19 CNS; -18.3% (active) in the assay on U251 CNS; 75.4% in the assay on SK-MEL-5 melanoma. Moreover, the growth in the assay with UACC-62 melanoma was 66.9%; with LOX IMVI melanoma, 12.2%; in the assay on SK-MEL-28 melanoma it was 82.8%.
